Bioassay records: PubChem, several laboratories
CFTR F508del cor = CFTR F508del correction in bronchial cells. AID 720511. CFBE cells, YFP halide quenching; stimulated with forskolin plus potentiator P3; % fluorescence drop versus neutral controls. activity (quench increase), % at 7.58 µM. actives 0.36% (n = 350,000);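 active = mean added fluorescence quench of at least 8% versus neutral control, with both replicates also reaching 8%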;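 also: cells transiently co-express mutant CFTR-F508del with the halide-sensitive YFP; corrector assay measuring rescue of mutant channel to the surface after 24 h compound exposure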
HIF act = HIF pathway transcriptional activation. U2OS HRE-luciferase reporter, luminescence; normalized: DMSO 0%, desferrioxamine 100%. activation, % at 7.5 µM (by protocol). actives 0.32% (n = 300,000). AID 1910;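 active = mean activation of at least 10% of the iron chelator positive control signal, with at least half of replicates also reaching 10%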
Jurkat NFkB inh = inhibitors of the PMA/ionomycin-induced NF-kB reporter in Jurkat cells; AID 435003; actives 0.53% (n = 330,000); PMA/ionomycin-induced NF-kB luciferase reporter, luminescence; inhibition, % at 4 µM; in the data active = inhibition above about 50%
697 NFkB inh = lowers PMA/ionomycin-induced NF-kB signal in 697 B cells. 697 B-cell NF-kB luciferase reporter, 16 h. inhibition, % at 4 µM. actives 0.33% (n = 330,000); in the data active = inhibition above about 35%
Jurkat NFkB conf = lowers PMA/ionomycin-induced NF-kB signal in Jurkat cells | shares compounds with Jurkat NFkB inh | Jurkat NF-kB luciferase, 16 h | inhibition, % at 4 µM | actives 27% (n = 2,700);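 active = inhibition reaching about 45% at 4 µM in either replicate, limit read from the data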;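 also: plate controls were PMA/ionomycin stimulated DMSO wells for no effect and unstimulated DMSO wells for full effect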
Starred values were filed as active, the others as inactive. This is a sample that favours compounds with a hit; in the whole collection about 0.93% have one here.

COc1cccc(-c2ccc([C@@H]3[C@H]4CN(C(=O)c5ccncc5)CC(=O)N4[C@H]3CO)cc2)c1 was read as CFTR F508del cor 0.9.
O=C(C[C@H]1CC[C@@H](NC(=O)C2CCC2)[C@@H](CO)O1)NCCCN1CCOCC1 was read as CFTR F508del cor -1.8.
`Fc1ccccc1CSc1nnc(-c2cccnc2)o1` gave CFTR F508del cor 1.8, HIF act 0.3, Jurkat NFkB inh -80.3 and 697 NFkB inh -67.4.
Screening O=C(CCc1ccccc1)c1ccc2c(c1)OCCCO2 returned HIF act 2.2, Jurkat NFkB inh -93.2 and 697 NFkB inh -127.8.
`CCOCC(=O)Nc1c(C(=O)Nc2ccc3c(c2)OCCO3)oc2ccccc12` gave CFTR F508del cor -4.8, HIF act 2.4, Jurkat NFkB inh -192.9, 697 NFkB inh -116.7 and Jurkat NFkB conf -92.5.
CCOc1ccc(-n2nc3cc(C)c(N)cc3n2)cc1 was read as CFTR F508del cor 0.4, HIF act -7.3, Jurkat NFkB inh -166.4, 697 NFkB inh -157.1 and Jurkat NFkB conf -9.8.
For COc1cc(Cn2c(-c3nonc3N)nc3ccccc32)ccc1C the results were HIF act -52.0, Jurkat NFkB inh 61.5*, 697 NFkB inh 5.6 and Jurkat NFkB conf 46.0.
For COc1cccc(-c2ccc(C3[C@@H]4CN(C(=O)Cc5ccccc5)C[C@H]3N4)cc2)c1 (stereo partly drawn) the results were CFTR F508del cor 1.4.
Screening O=[N+]([O-])c1ccc(NC(c2ccccc2)c2ccc3cccnc3c2O)cc1 (stereo not drawn) returned CFTR F508del cor 2.4.
`CCS(=O)(=O)N[C@H]1C=C[C@@H](CC(=O)NCc2ccc(Cl)cc2)O[C@H]1CO` gave CFTR F508del cor 3.1.
`CCOc1cc(C#N)c(NC(=O)c2cccnc2)cc1OCC` gave HIF act 1.7, Jurkat NFkB inh 62.4*, 697 NFkB inh -32.3 and Jurkat NFkB conf 51.8*.
N#C/C(=C\c1ccc(OCc2ccc(C(=O)O)cc2)cc1)C(=O)N1CCOCC1 was read as CFTR F508del cor -2.9, HIF act -2.3, Jurkat NFkB inh 65.8*, 697 NFkB inh -25.2 and Jurkat NFkB conf 59.8*.
Screening O=C(Nc1ccc(Cl)cc1)Nc1ccc2c(c1)OCO2 returned CFTR F508del cor -0.2, HIF act 3.7, Jurkat NFkB inh -151.3, 697 NFkB inh -99.3 and Jurkat NFkB conf -31.5.
O=S(=O)(N[C@@H]1CC[C@@H](CCn2cc(-c3ccccc3F)nn2)O[C@H]1CO)c1ccc(F)cc1 was read as CFTR F508del cor 5.4.
`NS(=O)(=O)c1ccc(NC(=O)/C=C/c2cn(-c3ccccc3)nc2-c2cccc(Cl)c2)cc1` gave CFTR F508del cor -1.4, HIF act -2.1, Jurkat NFkB inh -0.1 and 697 NFkB inh 11.7.
CCN(C(=O)CSc1nc(C)cc(=O)[nH]1)C1CCCCC1 was read as CFTR F508del cor -1.8, Jurkat NFkB inh 0.1 and 697 NFkB inh -7.5.
O=C(Nc1nc(-c2ccc3ccccc3c2)cs1)C1CCN(S(=O)(=O)c2cccs2)CC1 was read as CFTR F508del cor 6.6, HIF act 0.1, Jurkat NFkB inh 33.1 and 697 NFkB inh -50.0.
For Cc1cc(C[n+]2ncsc2N)c2ncccc2c1 the results were CFTR F508del cor 2.1, HIF act -0.5, Jurkat NFkB inh -4.1 and 697 NFkB inh 8.9.
Screening C[C@@H]1CN([C@@H](C)CO)C(=O)c2cc(C#CCN(C)C)cnc2O[C@H]1CN(C)C(=O)c1cccnc1 returned CFTR F508del cor 0.1.
CCC(=O)Nc1nc(-c2ccc3c(c2)CC(C)N3S(C)(=O)=O)cs1 (stereo not drawn) was read as CFTR F508del cor -3.5, HIF act 1.9, Jurkat NFkB inh -12.5 and 697 NFkB inh 3.8.
Screening Cc1ccc(/C=N/NC(=O)C2COc3ccccc3O2)s1 (stereo not drawn) returned CFTR F508del cor 11.0*, HIF act 1.6, Jurkat NFkB inh 59.5*, 697 NFkB inh 8.3 and Jurkat NFkB conf 48.2*.
`Cc1ccnc2c1ccc1c(C)ccnc12` gave Jurkat NFkB inh 76.3*, 697 NFkB inh -26.6 and Jurkat NFkB conf 74.7*.
Screening COc1ccc(C(=O)Nc2ccc(Cl)cc2C(=O)NCc2ccco2)cc1 returned HIF act 1.7, Jurkat NFkB inh 52.2*, 697 NFkB inh -42.2 and Jurkat NFkB conf 4.0.
Screening CC(=O)Nc1ccc(/C=C/c2nc3ccccc3o2)cc1 returned CFTR F508del cor 2.3, HIF act 1.7, Jurkat NFkB inh -150.4, 697 NFkB inh -145.1 and Jurkat NFkB conf -100.0.
`COc1ccc(C(=O)NNC(=S)Nc2ccccc2)cc1` gave CFTR F508del cor 1.8, HIF act 3.3, Jurkat NFkB inh -172.5, 697 NFkB inh -151.6 and Jurkat NFkB conf -116.2.
Screening O=C(C[C@@H]1CC[C@H]2[C@@H](COC[C@@H](O)CN2C(=O)c2ccc(F)cc2)O1)NC1Cc2ccccc2C1 returned CFTR F508del cor -3.0.
Cc1ccc(C)c(N=Nc2ccc(O)c3ncccc23)c1 was read as HIF act 2.5, Jurkat NFkB inh 78.3*, 697 NFkB inh -103.2 and Jurkat NFkB conf 65.5*.
For O=C(/C=C\c1ccco1)Nc1cc([N+](=O)[O-])ccc1F the results were HIF act 0.6, Jurkat NFkB inh 67.9*, 697 NFkB inh -31.1 and Jurkat NFkB conf 16.9.
`C[C@@H]1CN([C@H](C)CO)C(=O)c2cc(NC(=O)Nc3ccc(C(F)(F)F)cc3)ccc2O[C@@H](C)CCCCO[C@H]1CN(C)S(=O)(=O)c1cn(C)cn1` gave CFTR F508del cor -3.2.
CCOc1ccc(N=Nc2ccc(O)c3ncccc23)cc1 was read as CFTR F508del cor 6.6, HIF act 3.1, Jurkat NFkB inh 89.3*, 697 NFkB inh -117.3 and Jurkat NFkB conf 2.6.
Screening CC(C)NC(=O)N(C)C[C@@H]1Oc2ccc(NC(=O)Cn3cnnn3)cc2CC(=O)N([C@@H](C)CO)C[C@H]1C returned CFTR F508del cor -1.2.
`CC[n+]1c(/C=C/c2ccc(OC)c(OC)c2)ccc2ccccc21` gave CFTR F508del cor 2.7, HIF act 1.6, Jurkat NFkB inh -152.5, 697 NFkB inh -150.5 and Jurkat NFkB conf -87.8.
`COc1ccc(-n2nnnc2CNC(=O)C(=O)c2c[nH]c3ccccc23)cc1` gave CFTR F508del cor -1.0, HIF act -0.6, Jurkat NFkB inh 10.9 and 697 NFkB inh 14.2.
`O=C(C[C@@H]1CC[C@H](NC(=O)Nc2ccccc2F)[C@@H](CO)O1)NCc1ccc(-c2ccccc2)cc1` gave CFTR F508del cor 1.4.
Screening Cc1ccc(S(=O)(=O)N[C@@H]2CC[C@@H](CCNC(=O)CN3CCOCC3)O[C@@H]2CO)cc1 returned CFTR F508del cor -1.2.
O=C(OCc1cccc(Cl)c1)c1cc([N+](=O)[O-])ccc1N1CCOCC1 was read as CFTR F508del cor 1.1, HIF act 1.4, Jurkat NFkB inh 43.6 and 697 NFkB inh -18.3.
